Data reported in the supplement of paper PMC10849652.
The full data set covers some 8,800 targets. This sample favours those with a hit. About 0.5% of all pairs of compound and target were hits.

Legend:
Experiment in all cases: log2 fold change, soluble protein after heating vs DMSO (PISA); higher = thermal stabilisation; K562 lysate, 10 uM; active = over 0.2 and 3.5 SD of the protein, either way, in both replicates (recomputed)
erlotinib = compound: C#Cc1cccc(Nc2ncnc3cc(OCCOC)c(OCCOC)cc23)c1 [erlotinib]
How it was run: (§1)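 K562 pellets were dounce-homogenised in PBS pH 7.4 containing 1 mM MgCl2, and the crude extract, at 1 mg/mL protein, was exposed to 10 μM compound for 30 min. Aliquots were heated for 3 min across 48°C-58°C, pooled, brought to 0.5% NP-40 at 4°C and spun at 21,000xg for 90 min, with the supernatant taken as soluble protein. TMTpro 16plex LC-MS/MS with equalised channel sums quantified that protein. Values are log-two fold changes in thermal stability relative to solvent controls, taken from duplicates.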

[1] = compound: C/C(=N\NC(=O)C1=CC(=CC=C1)S(=O)(=O)N2CCOCC2)/C3=C(C=CC(=C3)Cl)O
How it was run: as §1

[2] = compound: C1=CC(=CC=C1C2=NC3=C(N2)C=C(C=C3)C(=O)N)OC4=CC=C(C=C4)Cl
How it was run: as §1

[3] = compound: C1=CC2=C(C=CC(=C2)/C=C\3/C(=O)NC(=NCC4=CC=CS4)S3)N=C1
How it was run: as §1

[4] = compound: C1=CC2=NC=CN=C2C=C1/C=C/3\C(=O)NC(=O)S3
How it was run: as §1

[5] = compound: C1=CC=C(C=C1)C2=NC(=C(N2)C3=CC=NC=C3)C4=CC(=C(C=C4)Cl)O
How it was run: as §1

[6] = compound: C1=CC=C2C(=C1)C3=NNC4=CC=CC(=C43)C2=O
How it was run: as §1

[7] = compound: C1CCN(C1)C(=O)NC2=CC=CC(=C2)NC3=NC=C(C(=N3)NCCC4=CN=CN4)Br
How it was run: as §1

[8] = compound: C1CN(CCC1(CC2=CC=C(C=C2)Cl)N)C3=NC=NC4=C3C=CN4
How it was run: as §1

IRAK-1-4 Inhibitor I = compound: C1COCCN1CCN2C3=CC=CC=C3N=C2NC(=O)C4=CC(=CC=C4)[N+](=O)[O-] [IRAK-1-4 Inhibitor I]
How it was run: as §1

ibrutinib = compound: C=CC(=O)N1CCC[C@@H](n2nc(-c3ccc(Oc4ccccc4)cc3)c3c(N)ncnc32)C1 [ibrutinib]
How it was run: as §1

[9] = compound: CC(=O)c1cnc2ccc(-c3cc(Cl)c(O)c(Cl)c3)nc2c1N[C@H]1CC[C@H](CN(C)C)CC1
How it was run: as §1

ralimetinib = compound: CC(C)(C)Cn1c(N)nc2ccc(-c3[nH]c(C(C)(C)C)nc3-c3ccc(F)cc3)nc21 [ralimetinib]
How it was run: as §1

[10] = compound: CC(C)(O)CC(=O)NCCn1ccc2ncnc(Nc3ccc(Oc4cccc(C(F)(F)F)c4)c(Cl)c3)c21
How it was run: as §1

[11] = compound: CC(C)C1=C2N=C(C=C(N2N=C1)NCC3=CC=CC=C3)NCCCCCCN
How it was run: as §1

[12] = compound: CC1=C(C(CC(=O)N1)C2=CC=C(C=C2)C(F)(F)F)C(=O)NC3=C(C=C4C(=C3)C=NN4)F
How it was run: as §1

[13] = compound: CC1=C(C2=C(C=C1)C(=O)C3=CC=CC=C3N2CCCN)C
How it was run: as §1

[14] = compound: CC1=C(C=C(C=C1)NC(=O)C2=CC(=CC=C2)C(C)(C)C#N)NC3=CC4=C(C=C3)N=CN(C4=O)C
How it was run: as §1

[15] = compound: CC1=C(C=C(C=C1)NC(=O)C2=CC(=CC=C2)N(C)C)NC(=O)C3=CC=C(C=C3)O
How it was run: as §1

[16] = compound: CC1=CC=C(C=C1)SC2=C3C=C(SC3=CN=C2)C(=O)N
How it was run: as §1

Measured: log2 fold change

IMPACT (UniProt Q9P2X3)
inactive: erlotinib -0.03 | [1] 0.13 | [2] 0.014 | [3] 0.083 | [4] 0.043 | [5] 0.056 | [6] 0.001 | [7] 0.06 | [8] -0.082 | IRAK-1-4 Inhibitor I -0.076 | ibrutinib -0.19 | [9] -0.075 | ralimetinib 0.061 | [10] 0.001 | [11] -0.065 | [12] 0.289 | [13] 0.034 | [14] 0.146 | [15] 0.14 | [16] -0.052

IMMT (UniProt C9J406)
inactive: erlotinib 0.077 | [1] 0.041 | [2] -0.028 | [3] 0.001 | [4] 0.043 | [5] 0.028 | [6] -0.032 | [7] -0.222 | [8] 0.325 | IRAK-1-4 Inhibitor I -0.016 | ibrutinib 0.119 | [9] 0.046 | ralimetinib 0.126 | [10] -0.14 | [11] -0.096 | [12] 0.099 | [13] -0.03 | [14] -0.002 | [15] 0.012 | [16] -0.015

HMGCS1 (UniProt Q01581)
inactive: erlotinib -0.003 | [1] -0.035 | [2] 0.006 | [3] -0.001 | [4] -0.005 | [5] 0.014 | [6] 0.004 | [7] 0.003 | [8] 0.012 | IRAK-1-4 Inhibitor I -0.009 | ibrutinib -0.012 | [9] -0.006 | ralimetinib 0.012 | [10] -0.01 | [11] -0.001 | [12] -0.011 | [13] 0.013 | [14] -0.001 | [15] 0.006 | [16] 0.015

GOLGA1 (UniProt Q92805)
inactive: erlotinib 0.029 | [1] 0.09 | [2] -0.002 | [3] -0.004 | [4] 0.021 | [5] 0 | [6] 0.124 | [7] 0.018 | [8] 0.038 | IRAK-1-4 Inhibitor I 0.017 | ibrutinib 0.128 | [9] 0.008 | ralimetinib -0.024 | [10] -0.018 | [11] -0.019 | [12] 0.081 | [13] 0.027 | [14] -0.023 | [15] 0.019 | [16] 0.034

HMGN5 (UniProt P82970)
inactive: erlotinib 0.013 | [1] -0.122 | [2] 0.052 | [3] 0.021 | [4] -0.002 | [5] -0.013 | [6] 0.024 | [7] 0.067 | [8] 0.024 | IRAK-1-4 Inhibitor I 0.007 | ibrutinib -0.035 | [9] -0.012 | ralimetinib -0.064 | [10] -0.021 | [11] 0.006 | [12] -0.004 | [13] -0.035 | [14] -0.011 | [15] 0.036 | [16] -0.056

HNRNPUL1 (UniProt Q9BUJ2)
Sequence of UniProt Q9BUJ2 (Q9BUJ2 whole entry, looked up): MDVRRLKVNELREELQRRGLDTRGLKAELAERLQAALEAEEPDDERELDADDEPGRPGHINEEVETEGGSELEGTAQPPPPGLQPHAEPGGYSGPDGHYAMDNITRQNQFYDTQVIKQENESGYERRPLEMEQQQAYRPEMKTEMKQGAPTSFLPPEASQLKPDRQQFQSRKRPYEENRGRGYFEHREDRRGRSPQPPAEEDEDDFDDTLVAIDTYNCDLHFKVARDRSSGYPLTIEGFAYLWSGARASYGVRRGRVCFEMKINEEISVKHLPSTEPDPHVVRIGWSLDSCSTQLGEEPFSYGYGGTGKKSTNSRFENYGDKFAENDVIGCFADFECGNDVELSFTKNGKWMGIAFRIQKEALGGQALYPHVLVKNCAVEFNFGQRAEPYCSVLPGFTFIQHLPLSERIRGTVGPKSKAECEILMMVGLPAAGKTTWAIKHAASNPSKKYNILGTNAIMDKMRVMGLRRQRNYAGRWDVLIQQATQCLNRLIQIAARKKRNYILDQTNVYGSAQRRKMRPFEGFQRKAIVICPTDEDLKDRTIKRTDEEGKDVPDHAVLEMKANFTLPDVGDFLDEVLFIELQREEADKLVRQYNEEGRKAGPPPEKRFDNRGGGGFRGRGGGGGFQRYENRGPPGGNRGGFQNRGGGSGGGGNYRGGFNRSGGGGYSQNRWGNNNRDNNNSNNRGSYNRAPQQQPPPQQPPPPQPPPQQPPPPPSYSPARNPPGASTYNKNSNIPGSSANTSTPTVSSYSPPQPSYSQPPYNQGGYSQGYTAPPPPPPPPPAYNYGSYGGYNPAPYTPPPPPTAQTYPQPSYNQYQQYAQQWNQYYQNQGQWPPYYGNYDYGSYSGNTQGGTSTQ
inactive: erlotinib -0.039 | [1] 0.011 | [2] 0.002 | [3] -0.016 | [4] -0.023 | [5] -0.045 | [6] 0.03 | [7] 0.01 | [8] -0.02 | IRAK-1-4 Inhibitor I -0.032 | ibrutinib 0.028 | [9] -0.13 | ralimetinib 0.017 | [10] -0.014 | [11] -0.019 | [12] 0 | [13] -0.012 | [15] 0 | [16] 0.007
active: [14] -0.275

IGF2BP3 (UniProt O00425)
Sequence of UniProt O00425 (O00425 whole entry, looked up): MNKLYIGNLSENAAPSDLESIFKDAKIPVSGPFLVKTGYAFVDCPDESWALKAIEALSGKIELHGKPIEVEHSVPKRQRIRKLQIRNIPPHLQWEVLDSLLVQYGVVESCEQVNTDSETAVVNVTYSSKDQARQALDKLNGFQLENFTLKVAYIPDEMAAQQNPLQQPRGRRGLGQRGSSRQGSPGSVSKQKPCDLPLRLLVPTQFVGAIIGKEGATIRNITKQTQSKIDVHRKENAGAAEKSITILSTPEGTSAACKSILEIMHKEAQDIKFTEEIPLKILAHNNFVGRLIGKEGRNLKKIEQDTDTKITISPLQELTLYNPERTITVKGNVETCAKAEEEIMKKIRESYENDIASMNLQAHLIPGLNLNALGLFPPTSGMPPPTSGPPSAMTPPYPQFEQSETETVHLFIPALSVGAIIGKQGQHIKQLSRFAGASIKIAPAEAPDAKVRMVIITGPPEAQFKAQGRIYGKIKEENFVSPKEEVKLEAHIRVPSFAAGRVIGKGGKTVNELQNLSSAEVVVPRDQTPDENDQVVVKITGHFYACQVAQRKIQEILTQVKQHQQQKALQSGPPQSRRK
inactive: erlotinib 0.04 | [1] 0.023 | [2] -0.007 | [3] 0.003 | [4] 0.005 | [5] 0.024 | [6] -0.067 | [7] 0.026 | [8] 0 | IRAK-1-4 Inhibitor I -0.018 | ibrutinib 0.006 | [9] -0.019 | ralimetinib -0.012 | [10] 0.011 | [11] 0.024 | [12] -0.009 | [13] 0.011 | [14] -0.047 | [15] 0.007 | [16] 0.021

HEATR6 (UniProt Q6AI08)
Sequence of UniProt Q6AI08 (Q6AI08 whole entry, looked up): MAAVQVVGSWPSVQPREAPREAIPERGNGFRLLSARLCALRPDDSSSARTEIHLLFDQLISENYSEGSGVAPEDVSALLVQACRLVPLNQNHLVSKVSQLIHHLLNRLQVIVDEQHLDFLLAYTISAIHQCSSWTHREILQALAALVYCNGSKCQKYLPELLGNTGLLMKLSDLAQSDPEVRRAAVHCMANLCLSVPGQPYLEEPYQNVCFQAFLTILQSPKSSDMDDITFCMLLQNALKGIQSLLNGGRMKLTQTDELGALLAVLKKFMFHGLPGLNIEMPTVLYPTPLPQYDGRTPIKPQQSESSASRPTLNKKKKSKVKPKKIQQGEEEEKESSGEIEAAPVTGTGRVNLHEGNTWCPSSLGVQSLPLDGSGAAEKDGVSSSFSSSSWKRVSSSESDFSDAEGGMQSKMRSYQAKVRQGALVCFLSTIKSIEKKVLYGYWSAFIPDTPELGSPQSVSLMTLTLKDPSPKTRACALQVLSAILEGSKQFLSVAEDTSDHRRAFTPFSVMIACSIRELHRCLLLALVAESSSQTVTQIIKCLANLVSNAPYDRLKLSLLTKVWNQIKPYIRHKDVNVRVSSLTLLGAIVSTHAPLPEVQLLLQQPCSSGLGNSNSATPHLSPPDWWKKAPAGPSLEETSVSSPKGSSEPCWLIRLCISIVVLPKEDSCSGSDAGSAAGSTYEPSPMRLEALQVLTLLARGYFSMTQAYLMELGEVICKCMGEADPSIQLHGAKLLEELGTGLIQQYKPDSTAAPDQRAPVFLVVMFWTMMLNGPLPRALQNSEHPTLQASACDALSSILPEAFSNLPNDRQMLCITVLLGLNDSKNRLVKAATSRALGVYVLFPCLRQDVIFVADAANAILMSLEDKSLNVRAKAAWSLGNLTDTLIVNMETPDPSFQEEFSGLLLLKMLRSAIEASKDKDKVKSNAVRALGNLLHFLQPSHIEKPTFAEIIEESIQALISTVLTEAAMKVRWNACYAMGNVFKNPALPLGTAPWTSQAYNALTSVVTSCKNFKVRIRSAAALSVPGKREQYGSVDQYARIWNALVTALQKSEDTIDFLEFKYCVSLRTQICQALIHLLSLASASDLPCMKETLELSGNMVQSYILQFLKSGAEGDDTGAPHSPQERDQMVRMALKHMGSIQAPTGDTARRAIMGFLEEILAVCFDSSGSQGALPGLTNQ
inactive: erlotinib -0.033 | [1] 0.024 | [2] -0.002 | [3] 0.022 | [4] 0.085 | [5] -0.006 | [6] -0.026 | [7] -0.03 | [8] -0.007 | IRAK-1-4 Inhibitor I -0.028 | ibrutinib 0.045 | [9] -0.036 | ralimetinib 0.064 | [10] -0.031 | [11] -0.051 | [12] 0.033 | [13] -0.069 | [14] -0.004 | [15] 0.083 | [16] -0.009

HAUS2 (UniProt Q9NVX0)
inactive: erlotinib 0 | [1] 0.045 | [2] -0.12 | [3] 0.116 | [4] -0.02 | [5] 0.03 | [6] 0.031 | [7] -0.015 | [8] 0.026 | IRAK-1-4 Inhibitor I 0.003 | ibrutinib 0.145 | [9] 0.1 | ralimetinib 0.054 | [10] 0.058 | [11] 0.003 | [12] 0.026 | [13] -0.079 | [14] -0.017 | [15] 0.023 | [16] -0.021

IL18R1 (UniProt Q13478)
inactive: erlotinib -0.029 | [1] -0.493 | [2] -0.136 | [3] 0.147 | [4] 0.041 | [5] 0.152 | [6] 0.079 | [7] -0.155 | [8] 0.058 | IRAK-1-4 Inhibitor I -0.043 | ibrutinib -0.177 | [9] 0.117 | ralimetinib -0.261 | [10] -0.463 | [11] 0.053 | [12] -0.066 | [13] -0.031 | [14] 0.061 | [15] 0.15 | [16] 0.097

HS1BP3 (UniProt Q53T59)
Sequence of UniProt Q53T59 (Q53T59 whole entry, looked up): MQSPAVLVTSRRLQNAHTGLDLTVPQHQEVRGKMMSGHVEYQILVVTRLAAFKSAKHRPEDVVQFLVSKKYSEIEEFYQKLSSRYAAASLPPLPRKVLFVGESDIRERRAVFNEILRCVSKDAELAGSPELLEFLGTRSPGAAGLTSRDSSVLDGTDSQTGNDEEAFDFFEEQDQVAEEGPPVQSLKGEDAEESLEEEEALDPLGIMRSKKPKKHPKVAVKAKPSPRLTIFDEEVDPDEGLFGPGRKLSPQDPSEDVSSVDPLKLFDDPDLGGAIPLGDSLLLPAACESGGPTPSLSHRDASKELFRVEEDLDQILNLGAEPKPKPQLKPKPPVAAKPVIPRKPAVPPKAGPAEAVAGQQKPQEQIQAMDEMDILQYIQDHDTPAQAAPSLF
inactive: erlotinib -0.019 | [1] -0.04 | [2] 0.007 | [3] -0.013 | [4] -0.027 | [5] -0.031 | [6] 0.029 | [7] -0.022 | [8] 0.01 | IRAK-1-4 Inhibitor I 0.01 | ibrutinib -0.01 | [9] 0.001 | ralimetinib 0.017 | [10] 0 | [11] -0.013 | [12] 0.005 | [13] 0.056 | [14] 0.016 | [15] -0.005 | [16] -0.013

GTF3C5 isoform 3 (UniProt Q9Y5Q8)
Sequence of UniProt Q9Y5Q8 (Q9Y5Q8 whole entry, looked up): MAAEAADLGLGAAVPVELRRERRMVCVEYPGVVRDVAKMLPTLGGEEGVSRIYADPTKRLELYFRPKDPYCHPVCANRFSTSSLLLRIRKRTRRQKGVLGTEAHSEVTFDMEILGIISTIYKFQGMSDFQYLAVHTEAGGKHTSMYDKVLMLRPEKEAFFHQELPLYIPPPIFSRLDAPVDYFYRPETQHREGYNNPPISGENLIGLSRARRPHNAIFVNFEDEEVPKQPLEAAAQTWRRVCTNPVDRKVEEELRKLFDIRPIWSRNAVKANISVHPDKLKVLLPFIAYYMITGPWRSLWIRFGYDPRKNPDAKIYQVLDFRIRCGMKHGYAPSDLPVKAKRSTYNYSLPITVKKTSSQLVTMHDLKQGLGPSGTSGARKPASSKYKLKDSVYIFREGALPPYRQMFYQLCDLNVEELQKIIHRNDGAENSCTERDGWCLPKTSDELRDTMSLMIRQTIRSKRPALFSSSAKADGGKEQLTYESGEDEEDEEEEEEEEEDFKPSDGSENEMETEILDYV
inactive: erlotinib -0.002 | [1] -0.042 | [2] -0.01 | [3] 0.007 | [4] -0.024 | [5] -0.019 | [6] -0.03 | [7] 0.072 | [8] 0.019 | IRAK-1-4 Inhibitor I -0.015 | ibrutinib 0.029 | [9] 0.034 | ralimetinib 0.009 | [10] 0.005 | [11] -0.016 | [12] 0.025 | [13] -0.007 | [14] 0.015 | [15] 0.003 | [16] 0.008

KCT2 (UniProt Q8NC54)
inactive: erlotinib -0.05 | [1] 0.098 | [2] 0.041 | [3] 0.017 | [4] 0.055 | [5] 0 | [6] -0.026 | [7] 0.021 | [8] 0.01 | IRAK-1-4 Inhibitor I 0.031 | ibrutinib 0.025 | [9] 0.018 | ralimetinib 0.038 | [10] -0.076 | [11] -0.015 | [12] 0.008 | [13] -0.034 | [14] -0.025 | [15] 0.004 | [16] -0.024

GLUD2 (UniProt P49448)
Sequence of UniProt P49448 (P49448 whole entry, looked up): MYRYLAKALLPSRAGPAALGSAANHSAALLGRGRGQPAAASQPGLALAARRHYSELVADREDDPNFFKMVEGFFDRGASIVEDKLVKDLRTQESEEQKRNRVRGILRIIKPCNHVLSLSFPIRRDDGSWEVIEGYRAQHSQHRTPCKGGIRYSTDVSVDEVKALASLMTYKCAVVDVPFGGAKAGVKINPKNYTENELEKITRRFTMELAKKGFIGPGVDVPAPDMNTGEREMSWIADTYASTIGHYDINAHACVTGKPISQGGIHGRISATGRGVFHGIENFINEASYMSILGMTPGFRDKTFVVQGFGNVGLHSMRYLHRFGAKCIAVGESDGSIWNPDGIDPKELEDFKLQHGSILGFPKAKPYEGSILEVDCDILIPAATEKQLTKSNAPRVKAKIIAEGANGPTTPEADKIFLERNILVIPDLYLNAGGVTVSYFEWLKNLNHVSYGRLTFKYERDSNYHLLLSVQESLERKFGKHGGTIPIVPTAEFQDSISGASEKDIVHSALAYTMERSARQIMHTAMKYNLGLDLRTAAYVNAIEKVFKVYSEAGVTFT
inactive: erlotinib -0.017 | [1] -0.016 | [2] -0.053 | [3] 0.028 | [4] -0.057 | [5] -0.014 | [6] -0.09 | [7] -0.119 | [8] 0.029 | IRAK-1-4 Inhibitor I 0.113 | ibrutinib -0.063 | [9] 0.063 | ralimetinib 0.02 | [10] -0.043 | [11] -0.012 | [12] 0.018 | [13] -0.028 | [14] 0.061 | [15] 0.001 | [16] 0.033

HMGA1 (UniProt P17096)
Sequence of UniProt P17096 (P17096 whole entry, looked up): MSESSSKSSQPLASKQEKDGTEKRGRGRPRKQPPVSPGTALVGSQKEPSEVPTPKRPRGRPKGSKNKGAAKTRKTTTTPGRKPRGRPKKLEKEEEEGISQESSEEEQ
inactive: erlotinib -0.037 | [1] -0.053 | [2] -0.001 | [3] -0.026 | [4] -0.053 | [5] -0.007 | [6] 0.026 | [7] 0.036 | [8] 0.013 | IRAK-1-4 Inhibitor I -0.022 | ibrutinib 0.004 | [9] -0.022 | ralimetinib -0.024 | [10] -0.043 | [11] 0.002 | [12] -0.03 | [13] 0.075 | [14] -0.008 | [15] -0.023 | [16] -0.017

HADHA (UniProt P40939)
Sequence of UniProt P40939 (P40939 whole entry, looked up): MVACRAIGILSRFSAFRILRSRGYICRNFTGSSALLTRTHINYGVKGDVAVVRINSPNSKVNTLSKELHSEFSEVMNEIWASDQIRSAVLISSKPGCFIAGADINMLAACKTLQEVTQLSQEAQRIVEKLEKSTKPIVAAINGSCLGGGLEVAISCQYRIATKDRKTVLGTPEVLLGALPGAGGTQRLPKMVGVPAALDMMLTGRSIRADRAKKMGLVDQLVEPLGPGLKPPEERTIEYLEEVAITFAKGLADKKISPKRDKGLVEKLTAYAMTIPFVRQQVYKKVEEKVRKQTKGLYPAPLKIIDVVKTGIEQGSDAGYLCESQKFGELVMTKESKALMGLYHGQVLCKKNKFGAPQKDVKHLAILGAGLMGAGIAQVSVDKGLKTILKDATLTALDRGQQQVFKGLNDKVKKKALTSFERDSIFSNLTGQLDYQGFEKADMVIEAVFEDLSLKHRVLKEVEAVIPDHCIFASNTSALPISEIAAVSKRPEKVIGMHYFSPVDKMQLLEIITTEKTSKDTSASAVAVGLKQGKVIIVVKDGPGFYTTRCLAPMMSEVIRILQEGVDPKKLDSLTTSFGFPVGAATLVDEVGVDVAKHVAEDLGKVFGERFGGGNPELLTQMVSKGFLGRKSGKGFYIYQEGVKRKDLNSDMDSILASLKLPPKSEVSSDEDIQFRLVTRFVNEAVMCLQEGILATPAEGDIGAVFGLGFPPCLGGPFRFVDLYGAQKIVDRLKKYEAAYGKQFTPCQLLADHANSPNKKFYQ
inactive: erlotinib -0.08 | [1] 0.042 | [3] 0.014 | [4] -0.087 | [5] -0.003 | [6] 0.026 | [7] -0.067 | [8] 0.04 | IRAK-1-4 Inhibitor I 0.031 | ibrutinib 0.078 | [9] -0.057 | ralimetinib 0.012 | [10] 0.05 | [11] -0.042 | [12] -0.031 | [13] -0.01 | [14] 0.055 | [15] -0.033 | [16] 0.077
active: [2] 0.387
